Measurements published in PubChem BioAssay AID1159580 (chemical genetic matrix, 2015).
Several values for one entry are separate records, joined by “and”; a condition that tells them apart may be missing. Identical values can stand only once. Out of some 5,500 compounds screened, about 2,000 (36%) were called active. About 18% were inconclusive and are not listed. No stated cut-off is given here; in the data, active means normalized growth mostly below about 0.91 (no sharp cut-off); inconclusive means no clear call, values can overlap the other calls; inactive means mostly above about 0.92. This is one part of the list.

Assay: chemical genetic growth profiling, strain panel (AID 1159580);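 further: tested at 20 µM; growth read once vehicle control cultures reached saturation at 30 °C; 1 = growth at the plate median or of vehicle wells; lower values mean less growth of the strain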
Conditions: S. cerevisiae deletion strains, growth OD

Measured: normalized growth

CC[C@H]1OC(=O)[C@H](C)[C@@H](O[C@H]2C[C@@](C)(OC)[C@@H](O)[C@H](C)O2)[C@H](C)[C@@H](O[C@@H]2O[C@H](C)C[C@H](N(C)C)[C@H]2O)[C@](C)(O)C[C@@H](C)/C(=N/OCOCCOC)[C@H](C)[C@@H](O)[C@]1(C)O
inactive: locus YAL021C, strain ccr4, active compounds read low 1.03 | locus YAL026C, strain drs2, active compounds read low 1.02 | locus YAL030W, strain snc1, active compounds read low 0.998 | locus YBL061C, strain skt5, active compounds read low 1.01 | locus YBR009C, strain hhf1, active compounds read low 0.998 | locus YBR021W, strain FUR4, active compounds read low 1.02 | locus YBR023C, strain chs3, active compounds read low 1.01 | locus YBR171W, strain sec66, active compounds read low 1.03 | locus YBR229C, strain ROT2, active compounds read low 1.01 | locus YBR231C, strain swc5, active compounds read low 1.01 | locus YBR279W, strain paf1, active compounds read low 1 | locus YCL011C, strain gbp2, active compounds read low 1.01 | locus YCL016C, strain dcc1, active compounds read low 1 | locus YCL029C, strain bik1, active compounds read low 0.988 | locus YCL069W, strain vba3, active compounds read low 1.02 | locus YCR088W, strain abp1, active compounds read low 1.01 | locus YDL005C, strain med2, active compounds read low 1.01 | locus YDL035C, strain GPR1, active compounds read low 1.01 | locus YDL040C, strain nat1, active compounds read low 1.01 | locus YDL074C, strain BRE1, active compounds read low 0.975 | locus YDL101C, strain DUN1, active compounds read low 0.991 | locus YDL134C, strain PPH21, active compounds read low 1.01 | locus YDL185W, strain tfp1, active compounds read low 1 | locus YDL192W, strain arf1, active compounds read low 1.01 | locus YDR001C, strain nth1, active compounds read low 1.01 | locus YDR069C, strain doa4, active compounds read low 1.03 | locus YDR101C, strain arx1, active compounds read low 0.994 | locus YDR137W, strain rgp1, active compounds read low 0.969 | locus YDR159W, strain sac3, active compounds read low 0.996 | locus YDR162C, strain NBP2, active compounds read low 1.01 | locus YDR195W, strain ref2 0.994 | locus YDR297W, strain sur2, active compounds read low 1.02 | locus YDR318W, strain mcm21, active compounds read low 0.995 | locus YDR334W, strain swr1, active compounds read low 1.01 | locus YDR335W, strain msn5, active compounds read low 1.01 | locus YDR388W, active compounds read low 0.999 | locus YDR392W, strain spt3, active compounds read low 0.949 | locus YDR502C, strain sam2, active compounds read low 1.01 | locus YEL003W, strain gim4, active compounds read low 1.02 | locus YEL037C, strain rad23, active compounds read low 1.02 | locus YEL061C, strain CIN8 (second series), active compounds read low 1 | locus YEL061C, strain CIN8, active compounds read low 1 | locus YER015W, strain faa2, active compounds read low 1.01 | locus YER016W, strain bim1, active compounds read low 0.995 | locus YER110C, active compounds read low 1 | locus YER111C, strain swi4, active compounds read low 1.01 | locus YER155C, strain BEM2 (second series), active compounds read low 0.897 | locus YER155C, strain BEM2, active compounds read low 1 | locus YER167W, strain BCK2, active compounds read low 1 | locus YFR010W, strain ubp6, active compounds read low 1.02 | locus YGL078C, strain dbp3, active compounds read low 1 | locus YGL086W, strain mad1, active compounds read low 1 | locus YGL167C, strain pmr1, active compounds read low 1 | locus YGL173C, strain kem1, active compounds read low 1.02 | locus YGL227W, strain vid30, active compounds read low 1.03 | locus YGL240W, strain doc1, active compounds read low 1.02 | locus YGL248W, strain PDE1, active compounds read low 0.993 | locus YGL253W, strain hxk2, active compounds read low 1.01 | locus YGR135W, strain pre9, active compounds read low 1.04 | locus YGR229C, strain SMI1, active compounds read low 1.01 | locus YHR013C, strain ard1, active compounds read low 0.983 | locus YHR027C, strain rpn1, active compounds read low 0.999 | locus YHR030C, strain SLT2, active compounds read low 1.01 and 0.997 | locus YHR079C, strain IRE1 (second series), active compounds read low 0.98 | locus YHR079C, strain IRE1, active compounds read low 0.985 | locus YHR094C, strain hxt1, active compounds read low 0.987 | locus YHR129C, strain ARP1, active compounds read low 1.01 | locus YHR142W, strain chs7, active compounds read low 1.02 | locus YHR200W, strain rpn10, active compounds read low 1.01 | locus YIL066C, strain RNR3, active compounds read low 0.983 | locus YIL073C, strain SPO22, active compounds read low 1.07 | locus YIL125W, strain kgd1, active compounds read low 1 | locus YIR030C, strain dcg1, active compounds read low 0.997 | locus YJL092W, strain hpr5, active compounds read low 1.01 | locus YJL095W, strain BCK1 (second series), active compounds read low 1.01 | locus YJL095W, strain BCK1, active compounds read low 0.97 and 0.99 | locus YJL115W, strain asf1, active compounds read low 1.04 | locus YJL129C, strain trk1, active compounds read low 1.02 | locus YJL134W, strain LCB3, active compounds read low 1 | locus YJL154C, strain vps35, active compounds read low 1.01 | locus YJL164C, strain tpk1, active compounds read low 1.01 | locus YJL166W, strain qcr8, active compounds read low 1.01 | locus YJL168C, strain set2, active compounds read low 0.992 | locus YJL187C, strain SWE1 (second series), active compounds read low 0.97 | locus YJL187C, strain SWE1, active compounds read low 1.02 | locus YJR043C, strain POL32, active compounds read low 1.01 | locus YJR066W, strain TOR1, active compounds read low 0.977
